Experimental data: the supplement of paper PMC10127200
Counter-ions that a name gives are not always drawn.

Experiments:
Experiment in all cases: Euclidean distance of Cell Painting phenotypic profile (signed KS, 77 features) to DMSO centroid (dimensionless distance); 5 or 10 uM (library dependent); higher = stronger phenotypic change vs DMSO (phenoactivity)
Settings in all cases: 48 h
786-O = system: 786-O
Method in brief: (§1)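 Five cancer lines, together with a healthy fibroblast line, received library compounds for 48 h at a library-dependent 10 or 5 uM and 0.1% DMSO final. Harmony then derived 77 features from confocal 20X images (9 fields/well) of the stained cells, scoring each as a signed Kolmogorov-Smirnov statistic against same-plate vehicle wells. After plate-position correction, correlation weighting and replicate averaging at the top dose, phenoactivity was taken as each profile's Euclidean distance to the median vehicle profile.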

A549 = system: A549
Method in brief: as §1

DU145 = system: DU145
Method in brief: as §1

FB = system: FB
Method in brief: as §1

HEPG2 = system: HEPG2
Method in brief: as §1

OVCAR4 = system: OVCAR4
Method in brief: as §1

| Compound | Euclidean distance (786-O) | Euclidean distance (A549) | Euclidean distance (DU145) | Euclidean distance (FB) | Euclidean distance (HEPG2) | Euclidean distance (OVCAR4) |
| --- | --- | --- | --- | --- | --- | --- |
| Cc1c(Cl)cccc1Nc1ccccc1C(=O)O [Tolfenamic Acid] | 1.28 | 0.83 | 0.762 | 0.742 | 0.5 | 1.19 |
| OC(CCN1CCCCC1)(c1ccccc1)C1CC2C=CC1C2 (centres undefined) [Biperiden HCl] | 0.618 | 0.662 | 0.98 | 1.08 | 1.01 | 0.843 |
| O=C(O)CCc1nc(-c2ccccc2)c(-c2ccccc2)o1 [Oxaprozin] | 1.01 | 0.794 | 0.541 | 0.987 | 1.16 | 1.28 |
| CCCCCCCCCCCC1=C(O)C(=O)C=C(O)C1=O [Embelin] | 1.85 | 1.18 | 1.4 | 1.6 | 1.16 | 1.88 |
| CNC(=O)c1cc(Oc2ccc(NC(=O)Nc3ccc(Cl)c(C(F)(F)F)c3)c(F)c2)ccn1 [Regorafenib (BAY 73-4506)] | 1.82 | 2.6 | 1.66 | 1.6 | 1.42 | 1.63 |
| Cc1ccc(C(=O)N(CCCN)[C@@H](c2nc3cc(Cl)ccc3c(=O)n2Cc2ccccc2)C(C)C)cc1 | 3.64 | 3.18 | 4.25 | 2.49 | 3.84 | 3.78 |
| Cn1c(Cn2ccc(C(F)(F)F)c(Oc3cc(Cl)cc(C#N)c3)c2=O)n[nH]c1=O [Doravirine (MK-1439)] | 1.23 | 0.8 | 1.11 | 1.13 | 0.593 | 0.914 |
| FC(F)(F)c1ccc(CNc2ccc(Cc3c[nH]c4ncc(Cl)cc34)cn2)cn1 [Pexidartinib (PLX3397)] | 1.31 | 1.41 | 1.04 | 1.53 | 2.18 | 1 |
| Cc1c(-c2ccccc2)oc2c(C(=O)OCCN3CCCCC3)cccc2c1=O [Flavoxate HCl] | 0.908 | 2.27 | 1.73 | 2.91 | 0.927 | 1.61 |
| CN(Cc1cc(Br)cc(Br)c1N)C1CCCCC1 [Bromhexine] | 0.96 | 1.02 | 0.619 | 0.847 | 0.566 | 1.03 |
| C/C(=C\c1ccc(C(=O)O)cc1)c1ccc2c(c1)C(C)(C)CCC2(C)C [TTNPB (Arotinoid Acid)] | 0.687 | 1.39 | 1.07 | 2.49 | 1.61 | 1.35 |
| CN(C)CCc1c[nH]c2ccc(CS(=O)(=O)N3CCCC3)cc12 [Almotriptan Malate] | 1.05 | 0.798 | 0.545 | 1.14 | 1.78 | 1.51 |
| CO/N=C(\C(=O)N[C@@H]1C(=O)N2C(C(=O)O)=C(CSc3nc(=O)c(O)nn3C)CS[C@H]12)c1csc(N)n1 [Ceftriaxone Sodium Trihydrate] | 1.01 | 0.779 | 1.23 | 0.836 | 0.792 | 0.926 |
| CO[C@H]1/C=C/O[C@@]2(C)Oc3c(C)c(O)c4c(O)c(c5c(nc6cc(C)ccn65)c4c3C2=O)NC(=O)/C(C)=C\C=C\[C@H](C)[C@H](O)[C@@H](C)[C@@H](O)[C@@H](C)[C@H](OC(C)=O)[C@@H]1C [Rifaximin] | 1.35 | 0.671 | 0.886 | 1 | 1.9 | 1.06 |
| COCCc1ccc(OCC(O)CNC(C)C)cc1 (centres undefined) [Metoprolol Tartrate] | 0.573 | 0.762 | 0.69 | 0.67 | 0.507 | 0.885 |
| OCC(CO)N[C@H]1C[C@](O)(CO)[C@@H](O)[C@H](O)[C@H]1O [Voglibose] | 0.92 | 0.919 | 0.846 | 0.977 | 1.06 | 1.34 |
| Cn1c(=O)c2[nH]cnc2n(C)c1=O [Aminophylline] | 1.11 | 1.06 | 0.75 | 0.798 | 0.585 | 0.841 |
| CS(=O)(=O)Nc1ccc([N+](=O)[O-])cc1Oc1ccccc1 [Nimesulide] | 1.43 | 1.21 | 0.674 | 1.03 | 1.82 | 1.8 |
| CC(C)(O/N=C(\C(=O)N[C@@H]1C(=O)N2C(C(=O)[O-])=C(C[n+]3ccccc3)CS[C@H]12)c1csc(N)n1)C(=O)O [Ceftazidime] | 1.39 | 0.613 | 0.815 | 1.06 | 0.385 | 1.62 |
| CC(C)OC(=O)OCOP(=O)(CO[C@H](C)Cn1cnc2c(N)ncnc21)OCOC(=O)OC(C)C [Tenofovir Disoproxil Fumarate] | 3.16 | 2.92 | 1.88 | 3.17 | 3.46 | 2.99 |
| Cc1ncc([N+](=O)[O-])n1C [Dimetridazole] | 1.08 | 0.82 | 1.15 | 0.783 | 0.672 | 0.957 |
| CN(N=O)C(=O)NC1C(O)OC(CO)C(O)C1O (centres undefined) [Streptozotocin (STZ)] | 1.35 | 0.706 | 0.768 | 1.26 | 0.501 | 1.16 |
| CCN(CC)CCNC(=O)c1cc(S(C)(=O)=O)ccc1OC [Tiapride Hydrochloride] | 0.725 | 0.496 | 0.652 | 0.955 | 0.542 | 0.874 |
| Cn1ncnc1[C@H]1c2n[nH]c(=O)c3cc(F)cc(c23)N[C@@H]1c1ccc(F)cc1 | 1.03 | 1.17 | 0.939 | 1.27 | 1.56 | 0.901 |
